According to PubChem BioAssay AID1159580 (chemical genetic matrix, 2015):
Hit rate of the full screen: of about 5,500 compounds, about 2,000 (36%) were called active. Another 18% or so got no clear call; they are omitted. Cut-off read from the data, not from the text of the source: active = normalized growth mostly below about 0.91 (no sharp cut-off); inconclusive = no clear call, values can overlap the other calls; inactive = mostly above about 0.92. The list shows a part of the results.

Test: chemical genetic growth profiling, strain panel (AID 1159580);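 note: tested at 20 µM; growth read once vehicle control cultures reached saturation at 30 °C; 1 = growth at the plate median or of vehicle wells; lower values mean less growth of the strain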
Conditions: growth OD

Measured: normalized growth

O=C(O)CCC1NCC2CC1CN1CCCCC21 (configuration not stated)
inactive: S. cerevisiae deletion strains, locus YJR075W, strain HOC1, active compounds read low 1.01 | S. cerevisiae deletion strains, locus YKL009W, strain mrt4, active compounds read low 1.02 | S. cerevisiae deletion strains, locus YKL068W, active compounds read low 1 | S. cerevisiae deletion strains, locus YKL085W, strain MDH1 (second series), active compounds read low 1.02 | S. cerevisiae deletion strains, locus YKL085W, strain MDH1, active compounds read low 1.02 | S. cerevisiae deletion strains, locus YKL160W, strain elf1, active compounds read low 0.974 | S. cerevisiae deletion strains, locus YKL190W, strain CNB1, active compounds read low 1 | S. cerevisiae deletion strains, locus YKR001C, strain vps1, active compounds read low 0.995 | S. cerevisiae deletion strains, locus YKR026C, strain gcn3, active compounds read low 0.982 | S. cerevisiae deletion strains, locus YKR091W, strain srl3, active compounds read low 0.97 | S. cerevisiae deletion strains, locus YLL001W, strain dnm1, active compounds read low 0.954 | S. cerevisiae deletion strains, locus YLL026W, active compounds read low 0.98 | S. cerevisiae deletion strains, locus YLL041C, strain sdh2, active compounds read low 0.987 | S. cerevisiae deletion strains, locus YLR027C, strain aat2, active compounds read low 0.992 | S. cerevisiae deletion strains, locus YLR039C, strain RIC1, active compounds read low 0.998 | S. cerevisiae deletion strains, locus YLR058C, strain SHM2, active compounds read low 1.01 | S. cerevisiae deletion strains, locus YLR102C, strain apc9, active compounds read low 0.99 | S. cerevisiae deletion strains, locus YLR113W, strain HOG1, active compounds read low 0.983 | S. cerevisiae deletion strains, locus YLR221C, strain rsa3, active compounds read low 0.968 | S. cerevisiae deletion strains, locus YLR258W, strain gsy2, active compounds read low 0.992 | S. cerevisiae deletion strains, locus YLR262C, strain YPT6 (second series), active compounds read low 0.958 | S. cerevisiae deletion strains, locus YLR262C, strain YPT6, active compounds read low 0.97 | S. cerevisiae deletion strains, locus YLR268W, strain sec22, active compounds read low 0.988 | S. cerevisiae deletion strains, locus YLR320W, strain mms22, active compounds read low 0.962 | S. cerevisiae deletion strains, locus YLR330W, strain CHS5, active compounds read low 1.01 | S. cerevisiae deletion strains, locus YLR342W, strain FKS1 (second series), active compounds read low 1.05 | S. cerevisiae deletion strains, locus YLR342W, strain FKS1, active compounds read low 0.981 | S. cerevisiae deletion strains, locus YLR357W, strain rsc2, active compounds read low 0.971 | S. cerevisiae deletion strains, locus YLR370C, strain arc18, active compounds read low 0.978 | S. cerevisiae deletion strains, locus YLR371W, strain rom2, active compounds read low 0.998 | S. cerevisiae deletion strains, locus YLR384C, strain iki3, active compounds read low 0.969 | S. cerevisiae deletion strains, locus YLR418C, strain cdc73, active compounds read low 0.923 | S. cerevisiae deletion strains, locus YML016C, strain PPZ1, active compounds read low 1 | S. cerevisiae deletion strains, locus YML032C, strain rad52, active compounds read low 1 | S. cerevisiae deletion strains, locus YML120C, strain ndi1, active compounds read low 0.956 | S. cerevisiae deletion strains, locus YML124C, strain tub3, active compounds read low 0.997 | S. cerevisiae deletion strains, locus YMR058W, strain fet3, active compounds read low 0.969 | S. cerevisiae deletion strains, locus YMR078C, strain ctf18, active compounds read low 1 | S. cerevisiae deletion strains, locus YMR125W, strain sto1, active compounds read low 0.962 | S. cerevisiae deletion strains, locus YMR129W, active compounds read low 0.989 | S. cerevisiae deletion strains, locus YMR205C, strain PFK2, active compounds read low 0.964 | S. cerevisiae deletion strains, locus YMR223W, strain ubp8, active compounds read low 1.02 | S. cerevisiae deletion strains, locus YMR231W, strain pep5, active compounds read low 0.985 | S. cerevisiae deletion strains, locus YMR263W, strain SAP30, active compounds read low 0.998 | S. cerevisiae deletion strains, locus YMR307W, strain GAS1, active compounds read low 1.07 | S. cerevisiae deletion strains, locus YNL067W, strain RPL9B, active compounds read low 0.999 | S. cerevisiae deletion strains, locus YNL071W, strain lat1, active compounds read low 0.991 | S. cerevisiae deletion strains, locus YNL128W, strain TEP1, active compounds read low 1.02 | S. cerevisiae deletion strains, locus YNL153C, strain GIM3, active compounds read low 0.989 | S. cerevisiae deletion strains, locus YNL183C, strain NPR1, active compounds read low 0.938 | S. cerevisiae deletion strains, locus YNL209W, strain ssb2, active compounds read low 0.984 | S. cerevisiae deletion strains, locus YNL233W, strain BNI4, active compounds read low 1.01 | S. cerevisiae deletion strains, locus YNL248C, strain rpa49, active compounds read low 0.998 | S. cerevisiae deletion strains, locus YNL250W, strain rad50, active compounds read low 1.01 | S. cerevisiae deletion strains, locus YNL271C, strain bni1, active compounds read low 1 | S. cerevisiae deletion strains, locus YNL298W, strain CLA4, active compounds read low 0.997 | S. cerevisiae deletion strains, locus YNL307C, strain MCK1, active compounds read low 1 | S. cerevisiae deletion strains, locus YNL322C, strain KRE1 (second series), active compounds read low 0.97 | S. cerevisiae deletion strains, locus YNL322C, strain KRE1, active compounds read low 1.01 | S. cerevisiae deletion strains, locus YNR049C, strain mso1, active compounds read low 0.971 | S. cerevisiae deletion strains, locus YNR052C, strain pop2, active compounds read low 1 | S. cerevisiae deletion strains, locus YOL006C, strain TOP1, active compounds read low 1.04 | S. cerevisiae deletion strains, locus YOL012C, strain htz1 0.732 | S. cerevisiae deletion strains, locus YOL147C, strain pex11, active compounds read low 1 | S. cerevisiae deletion strains, locus YOR001W, strain rrp6, active compounds read low 1.01 | S. cerevisiae deletion strains, locus YOR061W, strain CKA2, active compounds read low 1 | S. cerevisiae deletion strains, locus YOR069W, strain VPS5, active compounds read low 1 | S. cerevisiae deletion strains, locus YOR070C, strain gyp1, active compounds read low 0.973 | S. cerevisiae deletion strains, locus YOR080W, strain dia2, active compounds read low 0.964 | S. cerevisiae deletion strains, locus YOR083W, strain WHI5, active compounds read low 0.965 | S. cerevisiae deletion strains, locus YOR106W, strain vam3, active compounds read low 0.968 | S. cerevisiae deletion strains, locus YOR136W, strain idh2, active compounds read low 0.998 | S. cerevisiae deletion strains, locus YOR144C, strain elg1, active compounds read low 0.988 | S. cerevisiae deletion strains, locus YOR184W, strain ser1, active compounds read low 1.04 | S. cerevisiae deletion strains, locus YOR231W, strain MKK1, active compounds read low 1.04 | S. cerevisiae deletion strains, locus YOR265W, strain rbl2, active compounds read low 0.977 | S. cerevisiae deletion strains, locus YOR270C, strain vph1, active compounds read low 0.951 | S. cerevisiae deletion strains, locus YOR290C, strain snf2, active compounds read low 0.916 | S. cerevisiae deletion strains, locus YOR316C, strain cot1, active compounds read low 0.992 | S. cerevisiae deletion strains, locus YPL051W, strain arl3, active compounds read low 0.982 | S. cerevisiae deletion strains, locus YPL055C, strain LGE1, active compounds read low 0.99 | S. cerevisiae deletion strains, locus YPL078C, strain atp4, active compounds read low 0.983 | S. cerevisiae deletion strains, locus YPL106C, strain sse1, active compounds read low 0.946 | S. cerevisiae deletion strains, locus YPL240C, strain hsp82, active compounds read low 0.974 | S. cerevisiae deletion strains, locus YPL241C, strain CIN2, active compounds read low 0.995 | S. cerevisiae deletion strains, locus YPL256C, strain CLN2, active compounds read low 1.02 | S. cerevisiae deletion strains, locus YPR119W, strain clb2, active compounds read low 0.991 | S. cerevisiae deletion strains, locus YPR141C, strain kar3, active compounds read low 0.987 | S. cerevisiae deletion strains, locus YPR163C, strain tif3, active compounds read low 0.983 | S. cerevisiae deletion strains, locus YPR167C, strain met16, active compounds read low 0.981 | S. cerevisiae deletion strains, strain wtn01, active compounds read low 0.999 | S. cerevisiae strains, strain wild type, active compounds read low 1.01
